Results on 6 compounds are retold here after PubChem BioAssay (EPA / NIEHS).

Molecules are shown by their SMILES. Calls of active or inactive are those of the source. Rule for the calls: active = hit-call score of the fitted dose curve at least 0.9, where 1 is the maximum; inactive = score below 0.9.

Read-out in assay [1]: TIMP metallopeptidase inhibitor 1 (TIMP1), TIMP1 (gene 7076)
As to the kind of experiment: BSK_hDFCGF_TIMP1: BioMAP Diversity Plus: hDFCGF Assay for TIMP metallopeptidase inhibitor 1 (TIMP1) Biomarker Activity (AID 2283062). The following applies: primary human foreskin fibroblasts; actives raise or lower the signal. In a few lines: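 Primary human foreskin fibroblasts in the hDFCGF system were dosed with compound for 24 h, then TIMP-1 was measured by ELISA. Activity was fitted bidirectionally relative to DMSO control; parallel SRB staining assessed cytotoxicity.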

Read-out in assay [2]: Monokine induced gamma interferon (MIG), CXCL9 (gene 4283)
The assay is described as follows: BSK_hDFCGF_MIG: BioMAP Diversity Plus: hDFCGF Assay for Monokine induced gamma interferon (MIG) Biomarker Activity (AID 2283063). The following applies: primary human foreskin fibroblasts; actives raise or lower the signal. In a few lines:
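ELISA read-out of MIG from primary human dermal fibroblasts 24 h post-dosing. Gain or loss of signal fitted bidirectionally, DMSO as baseline.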

Read-out in assay [3]: Matrix Metallopeptidase 1 (MMP1), MMP1 (gene 4312)
As to the kind of experiment: BSK_hDFCGF_MMP1: BioMAP Diversity Plus: hDFCGF Assay for Matrix Metallopeptidase 1 (MMP1) Biomarker Activity (AID 2283064). Conditions: primary human foreskin fibroblasts; actives raise or lower the signal. In a few lines:
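ELISA read-out of MMP1 from human foreskin fibroblasts (primary skin cells), 24 h post-dose. Gain or loss of signal was fitted bidirectionally versus DMSO negative control; cytotoxicity was checked by SRB in parallel cultures.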

Read-out in assay [4]: Plasminogen activator inhibitor-1 (PAI1), SERPINE1 (gene 5054)
As to the kind of experiment: BSK_hDFCGF_PAI1: BioMAP Diversity Plus: hDFCGF Assay for Plasminogen activator inhibitor-1 (PAI1) Biomarker Activity (AID 2283066). Conditions: primary human foreskin fibroblasts; actives raise or lower the signal. In a few lines:
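PAI-1 levels in human dermal foreskin fibroblasts were quantified by ELISA 24 h after dosing, with gain or loss analysed against DMSO. Overt cytotoxicity was checked by sulforhodamine B total-protein staining in parallel cultures.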

Read-out in assay [5]: Intercellular Adhesion Molecule 1 (ICAM1), ICAM1 (gene 3383)
The assay is described as follows: BSK_KF3CT_ICAM1: BioMAP Diversity Plus: KF3CT Assay for Intercellular Adhesion Molecule 1 (ICAM1) Biomarker Activity (AID 2283067). Conditions: primary human keratinocytes with fibroblasts; actives raise or lower the signal. In short, it runs like this: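 Human keratinocyte plus foreskin fibroblast primary co-culture was exposed to chemical for 24 h. ICAM-1 was then quantified by ELISA, and the data were fit bidirectionally against DMSO as the negative control and baseline.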

Read-out in assay [6]: Interferon-gamma inducible Protein 10 (IP10), CXCL10 (gene 3627)
As to the kind of experiment: BSK_KF3CT_IP10: BioMAP Diversity Plus: KF3CT Assay for Interferon-gamma inducible Protein 10 (IP10) Biomarker Activity (AID 2283068). The following applies: primary human keratinocytes with fibroblasts; actives raise or lower the signal. In short, it runs like this:
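In a primary skin co-culture of keratinocytes and fibroblasts, IP-10 is quantified by ELISA at 24 h after dosing. SRB staining of parallel wells monitors overt toxicity. Curves are fitted both directions against DMSO.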

Assay [7] in a line: BSK_KF3CT_SRB: Viability Assessment in the BioMAP Diversity Plus: KF3CT Assay (AID 2283069).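 Note: read 24 h after compound addition.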 The following applies: primary human keratinocytes with fibroblasts. In short, it runs like this: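 SRB read-out at 560 nm (0.1% stain, TCA-fixed cells) gauges overt cytotoxicity in a human skin keratinocyte–fibroblast co-culture 24 h post-dosing. Signal change was fitted bidirectionally relative to DMSO control.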

Read-out in assay [8]: Interleukin-1 alpha (IL1a), IL1A (gene 3552)
The assay is described as follows: BSK_KF3CT_IL1a: BioMAP Diversity Plus: KF3CT Assay for Interleukin-1 alpha (IL1a) Biomarker Activity (AID 2283070). The following applies: primary human keratinocytes with fibroblasts; actives raise or lower the signal. In a few lines: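 Primary skin co-culture (keratinocytes, foreskin fibroblasts), 24 h exposure; ELISA for IL-1a; bidirectional curve fit vs DMSO.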

Read-out in assay [9]: TIMP metallopeptidase inhibitor 2 (TIMP2), TIMP2 (gene 7077)
As to the kind of experiment: BSK_KF3CT_TIMP2: BioMAP Diversity Plus: KF3CT Assay for TIMP metallopeptidase inhibitor 2 (TIMP2) Biomarker Activity (AID 2283071). Conditions: primary human keratinocytes with fibroblasts; actives raise or lower the signal. In short, it runs like this: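 TIMP-2 measured by ELISA at 24 h in human keratinocyte/fibroblast primary co-cultures exposed to chemicals. Both increases and decreases were fitted against DMSO. Parallel cultures were stained with SRB for total protein as an overt-cytotoxicity check.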

Read-out in assay [10]: Transforming growth factor beta 1 (TGFb1), TGFB1 (gene 7040)
As to the kind of experiment: BSK_KF3CT_TGFb1: BioMAP Diversity Plus: KF3CT Assay for Transforming growth factor beta 1 (TGFb1) Biomarker Activity (AID 2283072). The following applies: primary human keratinocytes with fibroblasts; actives raise or lower the signal. In a few lines:
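ELISA quantifies TGF-b1 at 24 h post-dose in a primary human skin co-culture of keratinocytes and fibroblasts, with gain or loss judged against DMSO. Parallel SRB total-protein staining flags overt cytotoxicity.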

Read-out in assay [11]: C-C motif chemokine 2 (Homo sapiens) (UniProt P13500)
The assay is described as follows: BSK_KF3CT_MCP1: BioMAP Diversity Plus: KF3CT Assay for Monocyte Chemoattractant Protein 1 (MCP1/CCL2) Biomarker Activity (AID 2283073). Conditions: primary human keratinocytes with fibroblasts; actives raise or lower the signal. In a few lines:
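Human keratinocyte plus foreskin fibroblast primary co-culture exposed to chemical for 24 h. MCP-1 levels measured by ELISA. Bidirectional curve fitting relative to DMSO negative control as baseline.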

Read-out in assay [12]: urokinase plasminogen activator (uPA), PLAU (gene 5328)
The assay is described as follows: BSK_KF3CT_uPA: BioMAP Diversity Plus: KF3CT Assay for urokinase plasminogen activator (uPA) Biomarker Activity (AID 2283075). The following applies: primary human keratinocytes with fibroblasts; actives raise or lower the signal. In short, it runs like this: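 Skin co-culture (keratinocytes + foreskin fibroblasts), human primary; 24 h post-dose; uPA by ELISA; gain/loss fit vs DMSO baseline.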

Read-out in assay [13]: CD40, CD40 (gene 958)
As to the kind of experiment: BSK_LPS_CD40: BioMAP Diversity Plus: LPS Assay for CD40 Biomarker Activity (AID 2283076). Conditions: primary human HUVEC with PBMC; actives raise or lower the signal. In a few lines: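 Primary human umbilical vein endothelial cells co-cultured with peripheral blood mononuclear cells, LPS-stimulated, were dosed with chemical and read 24 h later. CD40 levels were measured by ELISA and fitted bidirectionally against DMSO as negative control and baseline.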

Read-out in assay [14]: E-selectin (Homo sapiens) (UniProt P16581)
The assay is described as follows: BSK_LPS_Eselectin: BioMAP Diversity Plus: LPS Assay for Eselectin Biomarker Activity (AID 2283077). The following applies: primary human HUVEC with PBMC; actives raise or lower the signal. In a few lines: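 Human umbilical vein endothelial cells co-cultured with peripheral blood mononuclear cells under LPS stimulation; E-selectin measured by ELISA 24 h after chemical dosing. Activity fitted bidirectionally against DMSO as negative control and baseline.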

Read-out in assay [15]: Interleukin-8 (IL8), CXCL8 (gene 3576)
The assay is described as follows: BSK_LPS_IL8: BioMAP Diversity Plus: LPS Assay for Interleukin-8 (IL8) Biomarker Activity (AID 2283078). Conditions: primary human HUVEC with PBMC; actives raise or lower the signal. In short, it runs like this: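 Human umbilical vein endothelial cells co-cultured with PBMC were stimulated with LPS; IL-8 levels were measured by ELISA 24 h after chemical dosing. Activity was fitted bidirectionally against DMSO as negative control and baseline.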

Assay [16] can be described thus: BSK_LPS_SRB: Viability Assessment in the BioMAP Diversity Plus: LPS Assay (AID 2283079).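 Note: total protein by sulforhodamine B absorbance as a cytotoxicity measure; measured one day after compound addition.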 Conditions: primary human HUVEC with PBMC. In short, it runs like this: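 Human umbilical vein endothelial cells co-cultured with PBMC (LPS system) were dosed for 24 h. Total protein was stained with 0.1% sulforhodamine B after 10% TCA fixation, read at 560 nm, and fitted bidirectionally against DMSO baseline.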

Read-out in assay [17]: Interleukin-1 alpha (IL1a), IL1A (gene 3552)
The assay is described as follows: BSK_LPS_IL1a: BioMAP Diversity Plus: LPS Assay for Interleukin-1 alpha (IL1a) Biomarker Activity (AID 2283080). The following applies: primary human HUVEC with PBMC; actives raise or lower the signal. In a few lines:
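Human umbilical vein endothelial cells co-cultured with peripheral blood mononuclear cells were LPS-stimulated and exposed to test chemicals for 24 h. IL-1 alpha was quantified by ELISA, with bidirectional curve fitting against DMSO as the negative control and baseline.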

Read-out in assay [18]: Monocyte Chemoattractant Protein-1 (MCP1), CCL2 (gene 6347)
The assay is described as follows: BSK_LPS_MCP1: BioMAP Diversity Plus: LPS Assay for Monocyte Chemoattractant Protein-1 (MCP1) Biomarker Activity (AID 2283081). Conditions: primary human HUVEC with PBMC; actives raise or lower the signal. In short, it runs like this:
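HUVEC plus PBMC co-culture (human primary cells, LPS system) exposed to test chemical for 24 h; MCP-1 measured by ELISA. Bidirectional curve fitting against DMSO baseline; parallel SRB total-protein staining flags overt cytotoxicity.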

Read-out in assay [19]: Vascular cell adhesion molecule 1 (VCAM1), VCAM1 (gene 7412)
As to the kind of experiment: BSK_hDFCGF_VCAM1: BioMAP Diversity Plus: hDFCGF Assay for Vascular cell adhesion molecule 1 (VCAM1) Biomarker Activity (AID 2283065).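 For AC50: VCAM-1 protein level quantified by ELISA after 24 h chemical exposure.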 The following applies: primary human foreskin fibroblasts; actives raise or lower the signal. In short, it runs like this: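 Primary human foreskin fibroblasts (hDFCGF system) were dosed with chemical and VCAM-1 was measured by ELISA 24 h later. Bidirectional curve fitting used DMSO as negative control and activity baseline.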

Read-out in assay [20]: Matrix Metallopeptidase 9 (MMP9), MMP9 (gene 4318)
The assay is described as follows: BSK_KF3CT_MMP9: BioMAP Diversity Plus: KF3CT Assay for Matrix Metallopeptidase 9 (MMP9) Biomarker Activity (AID 2283074).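 For AC50: MMP9 protein level quantified by ELISA in the co-culture.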 Conditions: primary human keratinocytes with fibroblasts; actives raise or lower the signal. In short, it runs like this: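 ELISA read-out of MMP-9 at 24 h post-dosing in a co-culture of human skin keratinocytes and foreskin fibroblasts. Gain or loss of signal was fitted in both directions against DMSO.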

E-selectin (Homo sapiens), sequence (P16581 whole entry, looked up): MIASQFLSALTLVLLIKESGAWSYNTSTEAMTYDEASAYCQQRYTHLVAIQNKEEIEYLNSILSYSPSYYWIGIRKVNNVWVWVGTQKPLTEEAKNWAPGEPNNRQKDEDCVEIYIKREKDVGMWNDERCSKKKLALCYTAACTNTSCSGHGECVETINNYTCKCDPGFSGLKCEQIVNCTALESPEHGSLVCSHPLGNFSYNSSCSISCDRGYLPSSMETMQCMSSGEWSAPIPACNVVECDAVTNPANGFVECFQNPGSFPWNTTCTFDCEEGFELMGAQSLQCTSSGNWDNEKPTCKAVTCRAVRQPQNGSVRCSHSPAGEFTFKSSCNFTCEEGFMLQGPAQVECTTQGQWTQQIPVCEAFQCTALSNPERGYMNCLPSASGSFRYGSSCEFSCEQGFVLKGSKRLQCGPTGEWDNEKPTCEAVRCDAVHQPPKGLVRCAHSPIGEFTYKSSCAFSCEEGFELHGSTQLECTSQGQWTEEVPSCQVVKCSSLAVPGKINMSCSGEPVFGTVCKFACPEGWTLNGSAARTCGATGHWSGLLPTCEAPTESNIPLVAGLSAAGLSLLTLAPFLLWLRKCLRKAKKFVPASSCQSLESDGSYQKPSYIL

Take `CC[C@H]1OC(=O)[C@H](C)[C@@H](O[C@H]2C[C@@](C)(OC)[C@@H](O)[C@H](C)O2)[C@H](C)[C@@H](O[C@@H]2O[C@H](C)C[C@H](N(C)C)[C@H]2O)[C@](C)(O)C[C@@H](C)C(=O)[C@H](C)[C@@H](O)[C@]1(C)O`: the outcome in assay [1], in assay [2], in assay [3], in assay [4], in assay [5] and in assay [6] was inactive. For the same compound, the result in assay [7], in assay [8], in assay [9], in assay [10], in assay [11] and in assay [12] was inactive. The result in [13], in assay [14], in assay [15], in assay [16], in assay [17] and in [18] was inactive.
Consider `CC(=O)c1ccc2c(c1)[C@H](NC(=O)c1ccc(F)cc1)[C@@H](O)C(C)(C)O2`, for which the outcome in assay [1], in assay [2], in assay [3], in assay [19], in [4] and in assay [5] was inactive. Further, the result in assay [6], in assay [7], in assay [8], in [10], in assay [11] and in assay [20] was inactive. Further, the outcome in [12], in assay [13], in assay [15], in assay [16], in assay [17] and in [18] was inactive.
Consider `CC(C)=CCC/C(C)=C\CO`, for which the outcome in assay [1], in assay [2], in [3], in [19], in [4] and in assay [5] was inactive. Further, the result in assay [8], in assay [9], in [11], in assay [20], in assay [12] and in [14] was inactive. The result in [15], in assay [16], in assay [17] and in assay [18] was inactive.
As to `C1=CCCC=CCCC=CCC1`, the result in [1], in assay [2], in assay [3], in [19], in assay [4] and in assay [5] was inactive. In addition, the outcome in [8], in assay [10], in assay [11], in assay [20], in assay [12] and in [13] was inactive. The outcome in [15], in assay [16], in assay [17] and in assay [18] was inactive.
`O=C1CCC(N2C(=O)c3ccccc3C2=O)C(=O)N1` (stereo not given): the result in [1], in assay [2], in assay [3], in assay [19], in assay [4] and in assay [5] was inactive. Besides, the result in assay [6], in assay [7], in assay [8], in assay [10], in [11] and in [20] was inactive. Also, the outcome in [12], in assay [13], in assay [14], in assay [15], in assay [16] and in [17] was inactive. For the same compound, the result in assay [18] was inactive.
For the compound `COc1cccc(-c2ccc(/C=C\CN3CCCCCC3)cc2Cl)c1`, the AC50 – broadly, the concentration giving half of the maximal activity seen – in assay [1] was 29.1 µM (active); in [2], 34.5 µM (active); in assay [3], 34.4 µM (active); in assay [19], 30.5 µM (active); in assay [4], 25.3 µM (active); in assay [5] it was 28.4 µM (active). The half-maximal activity concentration (AC50) in assay [6] is 29.7 µM (active); in [7], 30.6 µM (active); in assay [8], 29 µM (active); in [10], 33.3 µM (active); in assay [11] it was 28.5 µM (active); in assay [20] it was 28 µM (active). The concentration at half-maximal activity (AC50) is 33.5 µM (active) in assay [12], 28.6 µM (active) in assay [13], 26.8 µM (active) in assay [16] and 28.4 µM (active) in assay [17]. Moreover, the outcome in assay [15] and in [18] was inactive.
